In the supplement of paper PMC10681739:

Key:
ETS1 = target: T1, ETS1 (UniProt P14921); experiment: ETS1 binding intensity (PBM fluorescence), ETS1 alone (arbitrary fluorescence units); higher = stronger binding; details: ETS1 concentration 1 nM; RUNX1 concentration 0 nM
T1 sequence: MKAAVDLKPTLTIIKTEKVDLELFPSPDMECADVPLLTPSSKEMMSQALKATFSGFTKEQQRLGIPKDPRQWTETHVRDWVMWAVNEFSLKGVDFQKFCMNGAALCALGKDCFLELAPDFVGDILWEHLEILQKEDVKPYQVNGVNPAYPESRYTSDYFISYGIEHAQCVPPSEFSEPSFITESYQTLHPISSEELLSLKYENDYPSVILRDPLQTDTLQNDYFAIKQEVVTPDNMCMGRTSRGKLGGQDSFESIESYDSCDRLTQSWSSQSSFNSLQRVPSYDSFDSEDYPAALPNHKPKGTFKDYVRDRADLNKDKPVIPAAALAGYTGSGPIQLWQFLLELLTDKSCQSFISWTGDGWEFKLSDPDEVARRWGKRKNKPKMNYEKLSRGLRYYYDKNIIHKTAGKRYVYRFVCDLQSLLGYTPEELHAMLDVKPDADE

RUNX1 [1] = target: RUNX1 (UniProt Q01196); experiment: RUNX1 binding intensity (PBM fluorescence) in presence of ETS1, normalised to RUNX1-only experiment (arbitrary fluorescence units); higher = stronger binding; details: RUNX1 concentration 2 nM; ETS1 concentration 25 nM
Experimental: (§1)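 Cooperative gcPBM on 36-bp genomic probes with neighbouring ETS1 and RUNX1 sites. Recombinant human RUNX1 (2 nM) was incubated alone or with ETS1 (25 nM) and detected with anti-RUNX1 antibody plus Alexa488 secondary. Values are medians over 4 replicate spots; the RUNX1+ETS1 data were normalised to the RUNX1-only data. The probes sit in constant array flanks that are not printed.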

RUNX1 [2] = target: RUNX1 (UniProt Q01196); experiment: RUNX1 binding intensity (PBM fluorescence), RUNX1 alone (arbitrary fluorescence units); higher = stronger binding; details: RUNX1 concentration 2 nM; ETS1 concentration 0 nM
Experimental: as §1
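Throughout, for RUNX1 binding intensity (PBM fluorescence) in presence of ETS1, normalised to RUNX1-only experiment: Full-length recombinant human ETS1 or RUNX1 bound to double-stranded 36-bp genomic probes on microarrays, detected by protein-specific primary antibody and Alexa488 secondary, spot fluorescence as median of four replicate spots.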
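Throughout, for RUNX1 binding intensity (PBM fluorescence), RUNX1 alone: Full-length recombinant human RUNX1 bound to double-stranded 36-bp genomic probes on a high-density microarray, scored as Alexa488 fluorescence per spot via anti-RUNX1 antibody, median of four replicate spots.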

RUNX1, sequence (Q01196 whole entry): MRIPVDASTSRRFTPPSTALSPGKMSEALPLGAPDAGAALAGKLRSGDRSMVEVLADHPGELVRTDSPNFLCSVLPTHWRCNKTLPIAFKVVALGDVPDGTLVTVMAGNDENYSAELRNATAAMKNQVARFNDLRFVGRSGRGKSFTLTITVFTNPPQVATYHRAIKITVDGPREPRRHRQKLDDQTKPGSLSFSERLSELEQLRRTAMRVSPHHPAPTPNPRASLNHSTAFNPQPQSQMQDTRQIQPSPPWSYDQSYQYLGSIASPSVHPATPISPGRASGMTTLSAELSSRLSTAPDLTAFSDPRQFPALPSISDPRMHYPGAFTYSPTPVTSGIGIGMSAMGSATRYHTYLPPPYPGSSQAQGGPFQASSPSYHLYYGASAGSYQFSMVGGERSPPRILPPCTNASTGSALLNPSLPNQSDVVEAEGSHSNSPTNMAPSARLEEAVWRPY

Sequence | ETS1 binding intensity (ETS1) | RUNX1 binding intensity (RUNX1 [1]) | RUNX1 binding intensity (RUNX1 [2])
TCTGTCGTCCCACTTCCTGCTGCGGTTTCCACCTCG | 3340 | 21300 | –
ACCACACTTCCCAGGAGTCTCTGCGGCCGCGCGGAG | – | 801 | –
CCGGGAAACACGGGAGAGCGACCGAAACCGCAATCA | – | 4390 | –
AGTTACAGTAAAGGATGTGGTGAAACAGATGTTTAT | 847 | 923 | –
AACAGACAGGATGTGGCCTCTGCCAAAACCACCATC | – | 2310 | –
AGGGACCCGGATGTCTGGTCTGCGGCTGCTCCTCTA | 1460 | 1250 | –
CAGATTCCCGGAAAGGGGGACATGTAGCCGCAAAAG | 509 | 1040 | –
AGCCTGGCCTCGGCAGGATGTGGGTGTAGGTCATGC | 4780 | 999 | –
GTGCCTTTTCATGTGGGATGTGGCTTCAAGGAGACC | – | 822 | –
CCCCCTGAACATCCGGGGCCTTTTAACCGCCCACGG | 1290 | 1790 | –
CTTCATCAACCCATCCTGTCTTGTGGTTAAGTCAAG | 392 | 6360 | –
CCCTGACTTTTACGGAAATAGCGGTCCAAAAGCGCC | 986 | 1160 | –
GTGCTAGGACACAGGAAGCGATACCACAAAGAACAT | 3200 | 1790 | –
GGCGAGGCTGAGAGGAAACCACACTCTCACTGGGGT | – | 921 | –
CCGCCCCCGGACGGTCACAGCACCCAAACCGCAGGC | – | 3240 | –
CAGAGAAACAGGAAGAACAGTGGTTTCAACTGAAAT | 1310 | 939 | –
TCCCTAAGTCACATCCTGTGGGCAAAGGCCCTAGCA | 880 | 1570 | –
GGCGACCAGCTCCGGAAAGCGCGGTGGGGACGCGCT | – | 865 | –
CACTTCCTCCTCGGGGGCCTCAGAAAACCACAGGGC | 413 | 2790 | –
GACAGTTTTCCGGCCTAGTTTGCGGCTGCTCCTGCC | – | 2440 | –
TGCCTCACCTCACATCCGTTTGTGGCTGCCGAGTGC | 1090 | 1880 | –
CCTCCGGAACGGCGCGGGGGATTGTGGGGTGTAGGG | – | 761 | –
GCTGGGGCAGGAAGCTTCTAGGCCACAGACAGGACG | – | 865 | –
GGCGCTAGGCTTCCGGATCGCGGTGGGCGGAGTTCA | – | 1230 | –
ACCGCCGGAAGTTTCTGCCGCGGCTTTGCGGGGACG | 3320 | 1760 | –

Sequence | ETS1 binding intensity (ETS1) | RUNX1 binding intensity (RUNX1 [1]) | RUNX1 binding intensity (RUNX1 [2])
GGCTTCCGGCGGGGTACCCTCCTCTGTGGGCGGGGC | 563 | 1750 | –
CAGAGGAAGCCCACCCCATAAAAGAACCACAGATAA | – | 864 | –
AGGGGAGGAACCAGGAAGTTGTGGTAAACTGTAGCA | 2490 | 2360 | –
CAGTGGCTAAGGATCCGGTGTTGCGGTGATACATGA | 430 | 1280 | –
TCCGGAAGTGGCACTGATGGGCGCCTGCGGCGGGGG | 2720 | 1030 | –
AGTCGGAAGCCATCTGCCCCAACTTGCGGTCTTCAC | – | 1080 | –
TCCTATATACTTCCGTTTGCCTCGCGGTTTCTTTCT | 1300 | 4520 | –
AATGAAGGAGGGGCAGGATGTGGTCTTGGTGAATCA | 2520 | 1440 | –
TGAGCCTTGGAAGGAAATGATTCACCACAATACTGT | 741 | 867 | –
GCTAGACAGGAAACAGTGAGCTTCTGTGGGCAGGAG | 2770 | 1060 | –
AGCTAGGACAGGATGTGAAAACCACACTGACAAAGT | 2620 | 3510 | –
CAGAGAGCGGACTTCCGCGACGCGGGTAAGCCGGGC | 498 | 894 | –
TGCTGCAGCGGCGCTTCCTGGTGGTCAGGGCGCCAT | – | 924 | –
CAGTGTTCCGCGTCCGGGGGTTTGTGGGAGTTGCCT | – | 1120 | –
AACTGGGCGGAAAGAACGGCTAACCGCAAGCTGCCG | 429 | 23900 | 11800
TTCACTTCCACCACTTCCTGTGGGTTTTGTTCATCC | 3090 | 5560 | 1530
AGCAGGTATACCACTTCCTGTGGTTATCATTTGAGG | 2330 | 6540 | 966
CATAGACCGGATGCCTCGTCAACCACAGAAACCAAT | 2620 | 2940 | 1000
TCGTGAAAAAGGAAGTGGATAAAGTGGTTACGGCAA | 2040 | 1460 | 792
AGGACGGGCGGAAGTGGCTGCGGTGGATGGTGGGAG | 4180 | 3180 | 797
TTTATCATGAATGCAGGATGTGGGCAGACTCACAGC | 2590 | 1280 | 691
TGTTCAGGAACAGGAAATGAAACCCCGCAGCTTTGA | 8520 | 1150 | 748
CCTTCCTTCCGGGGTCGGCCCCGCCCGCAAGCGCCG | 441 | 3960 | 1180
ATCTTTTGATGAGGATGTGGTTTCCAGGCAGGTGCT | 836 | 1620 | 902
CGCCGAACTTCCGGCAGTAAATTCCGTGGTTTCCCT | 2800 | 2400 | 911

Sequence | ETS1 binding intensity (ETS1) | RUNX1 binding intensity (RUNX1 [1]) | RUNX1 binding intensity (RUNX1 [2])
CCTTGCAGCAACGGATGTGGGTTTTTTTTTTTCTTT | 4030 | 10500 | 1120
AGCTGCATTTCCGGGCAGGCAATGAAACCACAGAGT | 1100 | 2370 | 918
ATAAACAGGAAGCTGAGTATGTGACCACAGACATTC | 1670 | 1630 | 840
CAAGCACATTACGGAAGAGGCTGACCGCAAATACGA | 595 | 6950 | 4550
ATAGACTCAGGAAGTGATTGTGGTAAGATTCTATAT | 1460 | 1440 | 829
CTTAGCACTTCAGCCGGAAACCACAGCATACATTTC | 3980 | 2310 | 1460
TTGGTGACCTCTTCCTGTCCGCTGTGGTGTTGTTAC | 1080 | 2350 | 841
ACACAGGAAGGACGCACGCTCCCGCCCCAACCACAT | 690 | 1060 | 901
ATATATCACCCCTTCCTTGCAAAACCACAAGACCAA | 508 | 8230 | 6030
TTTCTGAAACCCTCAGGATGTGGGTTTTCACACTGT | 1310 | 1100 | 800
TGTATGAAAAAAACAGGAAACCACAGAGAACTGAGG | 2210 | 2060 | 1060
AGGTCGCCCTCCGGATGCGGTCCCCACACCGCCTGC | 1870 | 1490 | 857
CATTCAGTAAAAGGATGTGGTTTAGAACAGATGAAA | 1230 | 2150 | 958
CGGTCAGGTCGCAGGAAACCACAGCGGCAGCGCGGC | 732 | 1840 | 1370
ACACCTCAGGAAGTGGCAGAGACCACAACAAGTCAG | 701 | 1620 | 816
CCGATTTCCCCGGACGTGGTGAGACCGCGCTTCGTC | 591 | 1280 | 835
TGAAACCCAGCAGGATGTGGGTTAACGGCAGGGGAG | 2590 | 2250 | 733
CCCGCTCACGCCGGAAGTGGTTTGCGTTTTCAAGAT | 14400 | 7390 | 741
GCGCCCTCCAGGAAACGCCGCGGTTTACTGTCTGCC | 1120 | 1910 | 912
CTTAGAGTACCAGGATGTGGTTTGGCCTGGGGGTGG | 1790 | 1800 | 1000
GAGGGGGAGGTTTCCGGGGCCTGTGGTTACTACACT | 438 | 1910 | 943
GCCGCTGCCTCTTCCTGTGTGGTTTTTCAGGGCTTA | 651 | 2920 | 1050
CCAACAGTACCCTTCCTCCCTTAACCACAAGACTGA | 445 | 6290 | 5500
CTGAAACAGGAAGCTGAGGGTGCGGTTGGGGGAGGA | 2210 | 1520 | 811
GGCCGACGGGAAGTGTAGTCCGGCCTGCGGTCCGGG | 801 | 1050 | 704

Sequence | ETS1 binding intensity (ETS1) | RUNX1 binding intensity (RUNX1 [1]) | RUNX1 binding intensity (RUNX1 [2])
GGGACAGACTCTCCAGGATGTGGTTGGATTTTGGGC | 1520 | 1040 | 754
TCCAGCTCCACAGGATGTGGTGAGTGAAGCAGCAAG | 2590 | 2380 | 694
AACAGGAAGTGGTCTTAGAGATCATGCGGTTCAGAG | 2220 | 2350 | 787
GCCGTAGCGGAAGAGTGTTCGTGGTCATGTGACGCC | 671 | 1160 | 718
GGACAGGAAGTTCCTGCAGCTTCTACCACAAACCTA | 2450 | 1420 | 829
TTGTCAGATGGCGAAGGAAACCGCGAAATTCGCCAT | 608 | 1050 | 1270
CAAGTAATCTGCTCAGGAAGTGGTTTGAATAGAGGA | 2540 | 977 | 743
GCCACACTGGCGGAAATGGTGGTTACTGTTCGAGCC | 3510 | 1560 | 711
CGAAACGCGTTCCCCGGAAACCGCGCCCGGCTCCGA | 1810 | 1090 | 763
GGCAACCGGCCCCGGAAGTTGCGGCAGGTGCGTCCA | 5780 | 1640 | 685
GAAAAATGAAGTTTCCGCAGTAACCACAACACAGCC | 556 | 2620 | 1350
CTCATTGACAGGAAGTCTAACCACAGGCTTAGGCCC | 3730 | 6750 | 1400
GCCCACCCGCTTCCGGTTGTGGGCCCCGCCCGCCGA | 5540 | 7040 | 801
TCATGCTGCTTCCTGCCCAACCCGCAGTTCCGATAA | 890 | 2350 | 1120
GAAGGAAGTGGAGACAGTAAGGGGAAACCACAAACC | 1060 | 1190 | 922
GGCAGCAAGAAAGGAAATAGTGTGGTTGGGTGGAGA | 1050 | 1010 | 846
CAAGAGAAAGGAAGTGGAAGCTCTTGTGGTCTGGAA | 1460 | 1240 | 733
CTGAGCCGGATGTTACTGGTTAGTGGTTTTCTTTAT | 3290 | 1560 | 917
TGGGGAACGCTGCGGATGCTGCGGTAAACCATGCGA | 643 | 1700 | 1040
AACCAAACAGCCACAGGAAGTGGTTTCTGTGATTCA | 7840 | 1960 | 840
ACCTTGCCTAGAGGAAGTGGTTTTTCGAATCTGAGT | 2070 | 1540 | 739
CCTGTTGATAAAACAGGATGTGGTAAAGAAGCTGGC | 9030 | 10300 | 830
CAGAGCAGAGAGGAAGTGGTGGTGGCCACAGTCCCA | 1760 | 1220 | 686
ATGTGCCCAAAGGATGTCACCGCAAAGATCATAGGA | 561 | 1820 | 1250
